The panel holds about 79,000 compounds, 15% with a hit somewhere; the sample as a whole holds those more often. A number with no mark means an inactive call. Rule as the data show it: active = growth inhibition above about 70%; inactive = the rest.

A short description of this assay: NCI Yeast Anticancer Drug Screen. Data for the cln2 rad14 strain (AID 165).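 Also: 0% = growth equal to vehicle treated cultures.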 As to conditions: S. cerevisiae cln2 rad14 strain, at 50.0 µM, hits give high values. The method, then: Growth inhibition of yeast strains with defined genetic alterations is measured as a screen for potential anti-cancer activity. Selected strains with alterations in DNA damage repair or cell cycle control were exposed to compounds and growth inhibition was measured relative to vehicle treated controls. The strain used in this assay is cln2 rad14
Turning to `COc1ccc(/C=C/C(=O)c2sc(NC(=S)NC(=O)c3ccccc3F)nc2C)cc1OC`, the growth inhibition was 30.1%.
The value for `CCCc1c(O)cccc1O` was 0.9%; that for `O=C(Oc1c(Cl)c(Cl)c(Cl)c(Cl)c1Cl)Oc1c(Cl)c(Cl)c(Cl)c(Cl)c1Cl` was -15.1%; that for `COc1cc(C2SC(N)=Nc3c2c(C)nn3C(=O)c2ccccc2O)ccc1O` (stereo not given) was -1.35%.
Turning to `N#CCCCCBr`, the growth inhibition is -50.7%.
Take `Nc1c(-c2nc3ccccc3[nH]2)sc(=S)n1-c1ccccc1`: the growth inhibition is 2.2%.
Regarding `O=C(CNc1ccccc1)c1ccc(O)c(C(=O)O)c1` (tested in a mixture with another compound), the growth inhibition was -5.35%.
The value for `O=CC(Cc1ccccc1)C(=O)CCc1ccccc1.[Cu+2]` (stereo not given) was -48.6%; that for `CC(C)([NH-])C[NH-].[Cl][Pt+2][Cl]` was -23.4%; that for `O=C1c2ccccc2C(=O)N1CCOCCOCCOCCN1C(=O)c2ccccc2C1=O` was -12.3%.
The result for `COc1ccc(/C=C/C(=O)c2sc(NC(=S)NC(=O)c3ccc(Cl)cc3)nc2C)cc1OC` reads 9.8%; that for `COc1nc2ccccc2nc1OC`, -14.8%; that for `CCCCN1C(=O)C(NC(C)=O)C1COC(C)(C)C` (stereo not given), -8.65%.
For `Brc1ccncc1`, the growth inhibition was 3.35%.
As to `O=C(O)c1ccc(OCC(=O)c2ccccc2)cc1`, the growth inhibition was -6.65%.
The value for `Cc1ccc(S(=O)(=O)Nc2cc3c(cc2NC(=O)C(F)(F)F)-c2ccccc2C3)cc1` was -7.4%.
The result for `Nc1cc(Cl)cc(S(=O)(=O)O)c1O` reads -65.9%; that for `O=C(COc1ccccc1)OC1CCCC1`, -1.9%.
Consider `CCCCCc1c2c(c(CCCCC)c3c1-c1cccc4cccc-3c14)-c1ccc(C)cc1C2`, for which the growth inhibition was -18.1%.
The result for `CCN1CCCCC(=N\O)/C(=N/O)CCCC1` reads -4.2%; that for `CN1c2ccccc2C2=C(c3ccccc3)CC[C@@H](C(=O)N3C4CC5CC[C@@]4(CS3(=O)=O)C5(C)C)[C@@H]21` (stereo not given in full), 10%.
For `COc1cc(Br)c(CC2c3cc(OC)c(OC)cc3CCN2C)cc1OC` (stereo not given), the growth inhibition is 3.2%.
The value for `CC1CN=C(N(Cc2ccc(F)cc2)C(=O)Nc2ccc(Cl)cc2)S1` (stereo not given) was 1.6%.
The value for `C=C(C)COC(CCC)OCC(=C)C` was 8.85%.
The result for `O=C(CC(=O)c1ccc(Cl)s1)C(=O)NC1C2CC3CC(C2)CC1C3` (stereo not given) reads -26.6%; that for `CN(c1ccccc1)S(=O)(=O)c1ccc(Cl)cc1`, 11.4%.
For `CCCOC(=O)c1c(C)c(C)cc(C)c1C`, the growth inhibition was 11.8%.
With `COc1cc(C2SCC(=O)N2NC(=O)c2ccc(NC(C)=O)cc2)cc(OC)c1OC` (stereo not given), the growth inhibition is 6.15%.
The result for `NC(Cc1cccs1)C(=O)O` (stereo not given) reads -43%; that for `CC(C)NC(=O)NCCc1c[nH]c2ccccc12`, 6.95%.
The value for `O=c1[nH]cnc2c1ncn2C1CCC(CO)O1` (stereo not given) was -0.1%; that for `CSC1=C(c2ccc(Cl)cc2)SC(N2CCCCC2)N1c1ccc([N+](=O)[O-])cc1` (stereo not given) was 5.2%; that for `O=C(CCC(=O)Nc1ccc(Cl)c(Cl)c1)CC(=O)c1ccc2ccccc2c1` was 19.9%.
The value for `C/C=C/C#CC#C/C=C/C=C/CC` was 8.6%; that for `COc1ccc(N=Nc2c(-c3ccccc3)nn(C(=O)CC(=O)Nc3ccc(OC)cc3)c2-c2ccccc2)cc1` was -25.4%; that for `O=C(N/N=C/c1ccc(Cl)c([N+](=O)[O-])c1)C(O)(c1ccccc1)c1ccccc1` was -4.45%.
With `CCCCN=C1NS(=O)(=O)c2ccccc21`, the growth inhibition was -8.15%.
As to `CC(=O)n1c(N)nc2ccccc21`, the growth inhibition was 3.4%.
For `CC(=O)OCC(=O)C1(O)C(C)CC2C3CCC4CC(=O)CCC4(C)C3=CCC21C` (stereo not given), the growth inhibition was -2.95%.
Regarding `O=C(O)c1ccccc1CC(C(=O)O)C(=O)O`, the growth inhibition was 7.95%.

The values are drawn from PubChem BioAssay (NCI).
